Results reported in ChEMBL document CHEMBL1961873, “Compounds: GSK PKIS; Assays: Nanosyn kinase panel” (2012).

Experiments:
[1] = biological target: Sphingosine kinase 1 (Homo sapiens) (UniProt Q9NYA1); settings: at 1 µM;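 also: mean SPHK1 inhibition value reported from the GSK PKIS kinase panel screen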
[2] = biological target: T1, Sphingosine kinase 2 (Homo sapiens) (UniProt Q9NRA0); settings: at 0.1 µM
T1 sequence (whole entry): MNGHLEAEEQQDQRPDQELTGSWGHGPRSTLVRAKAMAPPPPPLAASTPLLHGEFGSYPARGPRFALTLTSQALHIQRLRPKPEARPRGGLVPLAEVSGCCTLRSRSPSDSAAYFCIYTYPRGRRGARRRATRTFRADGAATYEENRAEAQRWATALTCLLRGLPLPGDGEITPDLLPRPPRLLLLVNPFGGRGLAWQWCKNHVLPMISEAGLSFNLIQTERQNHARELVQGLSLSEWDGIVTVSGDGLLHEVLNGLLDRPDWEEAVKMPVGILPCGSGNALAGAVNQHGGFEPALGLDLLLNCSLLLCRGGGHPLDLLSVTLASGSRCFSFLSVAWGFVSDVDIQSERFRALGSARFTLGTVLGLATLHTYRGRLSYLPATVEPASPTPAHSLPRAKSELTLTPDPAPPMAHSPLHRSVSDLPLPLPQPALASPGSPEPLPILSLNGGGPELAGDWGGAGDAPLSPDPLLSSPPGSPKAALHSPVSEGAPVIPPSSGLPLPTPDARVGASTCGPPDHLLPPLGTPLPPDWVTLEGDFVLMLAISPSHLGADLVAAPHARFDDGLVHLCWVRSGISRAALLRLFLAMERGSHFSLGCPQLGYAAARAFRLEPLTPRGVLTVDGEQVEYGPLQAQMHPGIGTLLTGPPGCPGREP

[3] = biological target: T1, Sphingosine kinase 2 (Homo sapiens); settings: at 1 µM
[4] = biological target: Casein kinase II subunit alpha (Homo sapiens) (UniProt P68400); settings: at 0.1 µM
[5] = biological target: Casein kinase II subunit alpha (Homo sapiens) (UniProt P68400); settings: at 1 µM
[6] = biological target: T2, Inhibitor of nuclear factor kappa-B kinase subunit alpha (Homo sapiens) (UniProt O15111); settings: at 0.1 µM
T2 sequence (whole entry): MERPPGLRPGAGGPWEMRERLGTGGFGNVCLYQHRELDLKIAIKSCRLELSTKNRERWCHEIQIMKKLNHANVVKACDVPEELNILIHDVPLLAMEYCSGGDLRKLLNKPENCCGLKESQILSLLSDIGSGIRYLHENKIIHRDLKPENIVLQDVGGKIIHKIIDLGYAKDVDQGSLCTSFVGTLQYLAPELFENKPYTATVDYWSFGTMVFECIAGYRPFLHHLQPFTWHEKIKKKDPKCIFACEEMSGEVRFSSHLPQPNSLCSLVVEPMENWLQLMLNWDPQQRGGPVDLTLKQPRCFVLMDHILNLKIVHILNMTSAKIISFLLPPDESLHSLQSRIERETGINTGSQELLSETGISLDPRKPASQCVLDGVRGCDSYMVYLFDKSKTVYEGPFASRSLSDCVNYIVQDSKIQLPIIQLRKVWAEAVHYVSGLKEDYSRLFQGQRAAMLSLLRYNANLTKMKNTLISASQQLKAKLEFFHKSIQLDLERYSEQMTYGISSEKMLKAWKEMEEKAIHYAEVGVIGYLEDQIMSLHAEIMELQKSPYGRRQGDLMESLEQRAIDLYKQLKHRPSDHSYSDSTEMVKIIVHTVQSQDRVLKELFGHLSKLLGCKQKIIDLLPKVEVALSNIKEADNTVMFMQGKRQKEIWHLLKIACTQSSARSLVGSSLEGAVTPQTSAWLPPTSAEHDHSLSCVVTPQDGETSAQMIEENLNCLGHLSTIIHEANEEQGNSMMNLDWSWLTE

[7] = biological target: T2, Inhibitor of nuclear factor kappa-B kinase subunit alpha (Homo sapiens); settings: at 1 µM
[8] = biological target: T3, Inhibitor of nuclear factor kappa-B kinase subunit beta (Homo sapiens) (UniProt O14920); settings: at 0.1 µM
T3 sequence (whole entry): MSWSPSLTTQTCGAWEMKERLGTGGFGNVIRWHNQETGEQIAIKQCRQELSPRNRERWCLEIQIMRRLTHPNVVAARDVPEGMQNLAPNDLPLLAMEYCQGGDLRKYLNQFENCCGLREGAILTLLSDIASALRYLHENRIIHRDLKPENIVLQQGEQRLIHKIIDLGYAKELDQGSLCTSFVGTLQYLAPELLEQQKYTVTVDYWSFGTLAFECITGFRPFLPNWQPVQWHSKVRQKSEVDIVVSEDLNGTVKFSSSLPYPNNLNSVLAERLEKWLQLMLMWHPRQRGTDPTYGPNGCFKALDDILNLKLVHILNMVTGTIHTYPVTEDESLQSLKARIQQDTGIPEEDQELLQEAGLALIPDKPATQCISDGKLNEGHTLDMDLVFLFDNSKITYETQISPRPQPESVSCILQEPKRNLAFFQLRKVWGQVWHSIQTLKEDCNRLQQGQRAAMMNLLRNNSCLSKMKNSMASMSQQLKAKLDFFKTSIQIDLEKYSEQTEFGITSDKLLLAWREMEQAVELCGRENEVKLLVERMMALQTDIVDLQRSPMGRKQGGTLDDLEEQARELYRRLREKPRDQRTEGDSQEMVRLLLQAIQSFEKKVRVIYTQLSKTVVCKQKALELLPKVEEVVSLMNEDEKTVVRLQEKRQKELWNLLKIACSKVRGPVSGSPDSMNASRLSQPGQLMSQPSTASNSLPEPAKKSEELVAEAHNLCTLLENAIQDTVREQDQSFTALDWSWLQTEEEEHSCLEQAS

[9] = biological target: T3, Inhibitor of nuclear factor kappa-B kinase subunit beta (Homo sapiens); settings: at 1 µM
[10] = biological target: T4, Inhibitor of nuclear factor kappa-B kinase subunit epsilon (Homo sapiens) (UniProt Q14164); settings: at 0.1 µM
T4 sequence (whole entry): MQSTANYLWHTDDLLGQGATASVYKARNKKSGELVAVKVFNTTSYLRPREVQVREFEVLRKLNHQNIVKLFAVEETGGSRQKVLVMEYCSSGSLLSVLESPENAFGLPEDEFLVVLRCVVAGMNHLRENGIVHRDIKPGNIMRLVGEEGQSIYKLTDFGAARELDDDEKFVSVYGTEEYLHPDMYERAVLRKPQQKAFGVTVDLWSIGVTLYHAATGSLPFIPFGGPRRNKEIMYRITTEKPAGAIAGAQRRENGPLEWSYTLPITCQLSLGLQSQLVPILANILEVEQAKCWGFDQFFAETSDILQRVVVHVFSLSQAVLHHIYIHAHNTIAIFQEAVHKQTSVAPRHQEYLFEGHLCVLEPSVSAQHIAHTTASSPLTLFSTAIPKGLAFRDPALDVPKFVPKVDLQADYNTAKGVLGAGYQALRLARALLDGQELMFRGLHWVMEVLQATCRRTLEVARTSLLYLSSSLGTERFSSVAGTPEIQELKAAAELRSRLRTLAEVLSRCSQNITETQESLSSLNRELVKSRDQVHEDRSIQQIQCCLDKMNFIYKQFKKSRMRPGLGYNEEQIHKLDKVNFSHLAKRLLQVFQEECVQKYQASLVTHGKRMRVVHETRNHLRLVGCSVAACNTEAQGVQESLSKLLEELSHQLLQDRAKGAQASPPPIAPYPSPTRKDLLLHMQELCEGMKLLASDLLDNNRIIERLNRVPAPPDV

[11] = biological target: T4, Inhibitor of nuclear factor kappa-B kinase subunit epsilon (Homo sapiens); settings: at 1 µM
[12] = biological target: T5, Serine/threonine-protein kinase Nek1 (Homo sapiens) (UniProt Q96PY6); settings: at 0.1 µM
T5 sequence (whole entry): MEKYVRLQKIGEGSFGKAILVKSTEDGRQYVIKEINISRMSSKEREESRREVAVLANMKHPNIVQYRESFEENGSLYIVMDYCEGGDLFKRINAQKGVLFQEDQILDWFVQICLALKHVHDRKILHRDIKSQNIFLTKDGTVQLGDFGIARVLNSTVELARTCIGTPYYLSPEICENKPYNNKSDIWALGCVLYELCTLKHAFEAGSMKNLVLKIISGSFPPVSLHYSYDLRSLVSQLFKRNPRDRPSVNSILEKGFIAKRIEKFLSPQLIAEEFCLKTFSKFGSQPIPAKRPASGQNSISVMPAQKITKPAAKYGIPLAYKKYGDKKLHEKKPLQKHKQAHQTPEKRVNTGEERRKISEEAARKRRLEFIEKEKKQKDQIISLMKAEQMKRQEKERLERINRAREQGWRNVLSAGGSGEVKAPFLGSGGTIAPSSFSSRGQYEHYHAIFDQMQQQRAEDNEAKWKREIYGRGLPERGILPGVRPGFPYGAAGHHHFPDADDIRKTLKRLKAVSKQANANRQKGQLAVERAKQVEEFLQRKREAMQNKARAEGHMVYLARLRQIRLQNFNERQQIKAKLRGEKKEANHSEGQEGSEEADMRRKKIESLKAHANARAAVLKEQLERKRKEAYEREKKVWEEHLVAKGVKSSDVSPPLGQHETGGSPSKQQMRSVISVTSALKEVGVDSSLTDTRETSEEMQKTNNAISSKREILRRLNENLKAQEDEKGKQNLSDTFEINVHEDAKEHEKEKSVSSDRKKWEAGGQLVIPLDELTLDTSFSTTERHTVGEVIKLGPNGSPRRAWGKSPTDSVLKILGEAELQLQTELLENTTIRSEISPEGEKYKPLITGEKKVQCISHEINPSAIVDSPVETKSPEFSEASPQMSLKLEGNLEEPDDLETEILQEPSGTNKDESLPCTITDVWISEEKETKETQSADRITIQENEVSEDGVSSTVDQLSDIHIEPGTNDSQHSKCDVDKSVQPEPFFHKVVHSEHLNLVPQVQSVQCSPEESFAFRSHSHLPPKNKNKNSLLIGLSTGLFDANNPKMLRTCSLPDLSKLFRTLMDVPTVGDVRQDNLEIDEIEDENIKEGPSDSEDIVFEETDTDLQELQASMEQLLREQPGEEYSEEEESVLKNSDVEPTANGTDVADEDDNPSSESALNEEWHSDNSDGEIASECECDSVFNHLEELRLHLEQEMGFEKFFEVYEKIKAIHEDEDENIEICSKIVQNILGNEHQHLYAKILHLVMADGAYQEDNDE

[13] = biological target: T5, Serine/threonine-protein kinase Nek1 (Homo sapiens); settings: at 1 µM
[14] = biological target: T6, Serine/threonine-protein kinase Nek2 (Homo sapiens) (UniProt P51955); settings: at 0.1 µM
T6 sequence (whole entry): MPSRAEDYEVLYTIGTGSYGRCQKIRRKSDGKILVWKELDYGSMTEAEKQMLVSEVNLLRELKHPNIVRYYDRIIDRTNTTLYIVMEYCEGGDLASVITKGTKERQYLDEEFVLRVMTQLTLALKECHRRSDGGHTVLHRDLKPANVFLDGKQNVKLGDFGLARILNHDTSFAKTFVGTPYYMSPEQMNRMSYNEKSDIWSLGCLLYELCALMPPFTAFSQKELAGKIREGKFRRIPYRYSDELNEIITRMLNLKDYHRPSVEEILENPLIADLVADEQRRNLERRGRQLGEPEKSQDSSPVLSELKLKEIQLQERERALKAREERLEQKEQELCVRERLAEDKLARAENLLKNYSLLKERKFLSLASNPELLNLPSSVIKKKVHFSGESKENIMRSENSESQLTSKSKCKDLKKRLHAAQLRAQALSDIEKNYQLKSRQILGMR

[15] = biological target: T6, Serine/threonine-protein kinase Nek2 (Homo sapiens); settings: at 1 µM
[16] = biological target: Serine/threonine-protein kinase Nek6 (Homo sapiens) (UniProt Q9HC98); settings: at 0.1 µM
[17] = biological target: Serine/threonine-protein kinase Nek6 (Homo sapiens) (UniProt Q9HC98); settings: at 1 µM
[18] = biological target: Serine/threonine-protein kinase Nek7 (Homo sapiens) (UniProt Q8TDX7); settings: at 0.1 µM
[19] = biological target: Serine/threonine-protein kinase Nek7 (Homo sapiens) (UniProt Q8TDX7); settings: at 1 µM
[20] = biological target: T7, Serine/threonine-protein kinase Nek9 (Homo sapiens) (UniProt Q8TD19); settings: at 0.1 µM;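 also: reported value is the mean percent inhibition of NEK9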
T7 sequence (whole entry): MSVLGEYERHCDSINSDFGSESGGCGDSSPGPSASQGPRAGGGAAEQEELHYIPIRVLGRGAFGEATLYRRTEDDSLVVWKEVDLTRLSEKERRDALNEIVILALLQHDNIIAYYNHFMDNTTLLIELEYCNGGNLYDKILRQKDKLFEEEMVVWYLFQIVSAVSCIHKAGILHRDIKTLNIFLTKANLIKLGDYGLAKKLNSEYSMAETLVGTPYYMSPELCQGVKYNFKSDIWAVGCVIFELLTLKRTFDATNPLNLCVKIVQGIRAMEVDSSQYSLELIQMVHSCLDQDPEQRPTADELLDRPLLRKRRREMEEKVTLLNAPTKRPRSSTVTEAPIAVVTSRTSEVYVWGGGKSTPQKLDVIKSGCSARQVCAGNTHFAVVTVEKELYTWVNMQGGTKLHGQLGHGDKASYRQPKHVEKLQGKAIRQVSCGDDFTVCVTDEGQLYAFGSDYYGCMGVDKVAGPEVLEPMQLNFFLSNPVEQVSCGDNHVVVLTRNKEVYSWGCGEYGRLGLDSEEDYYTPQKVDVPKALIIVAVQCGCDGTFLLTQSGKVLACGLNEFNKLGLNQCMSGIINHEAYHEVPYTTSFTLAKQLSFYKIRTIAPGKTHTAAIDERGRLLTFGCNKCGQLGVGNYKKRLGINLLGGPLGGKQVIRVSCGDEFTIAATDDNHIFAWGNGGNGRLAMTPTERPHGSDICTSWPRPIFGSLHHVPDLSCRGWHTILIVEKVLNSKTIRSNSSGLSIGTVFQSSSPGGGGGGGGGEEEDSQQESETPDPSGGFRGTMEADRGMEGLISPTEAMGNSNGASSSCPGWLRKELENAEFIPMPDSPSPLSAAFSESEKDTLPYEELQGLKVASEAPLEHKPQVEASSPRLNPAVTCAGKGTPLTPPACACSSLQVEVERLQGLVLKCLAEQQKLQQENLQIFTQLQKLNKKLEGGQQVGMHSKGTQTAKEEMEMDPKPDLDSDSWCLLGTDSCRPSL

Sequence of Serine/threonine-protein kinase Nek7 (Homo sapiens) (Q8TDX7 whole entry, looked up): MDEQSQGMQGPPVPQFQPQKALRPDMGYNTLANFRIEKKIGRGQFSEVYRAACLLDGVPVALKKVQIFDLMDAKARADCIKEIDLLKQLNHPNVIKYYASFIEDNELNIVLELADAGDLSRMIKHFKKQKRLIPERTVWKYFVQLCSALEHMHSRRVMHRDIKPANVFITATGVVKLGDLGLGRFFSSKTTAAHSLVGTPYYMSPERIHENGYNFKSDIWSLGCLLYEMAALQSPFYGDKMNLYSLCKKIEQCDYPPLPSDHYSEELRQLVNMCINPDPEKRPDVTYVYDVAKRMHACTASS
Sequence of Serine/threonine-protein kinase Nek6 (Homo sapiens) (Q9HC98 whole entry): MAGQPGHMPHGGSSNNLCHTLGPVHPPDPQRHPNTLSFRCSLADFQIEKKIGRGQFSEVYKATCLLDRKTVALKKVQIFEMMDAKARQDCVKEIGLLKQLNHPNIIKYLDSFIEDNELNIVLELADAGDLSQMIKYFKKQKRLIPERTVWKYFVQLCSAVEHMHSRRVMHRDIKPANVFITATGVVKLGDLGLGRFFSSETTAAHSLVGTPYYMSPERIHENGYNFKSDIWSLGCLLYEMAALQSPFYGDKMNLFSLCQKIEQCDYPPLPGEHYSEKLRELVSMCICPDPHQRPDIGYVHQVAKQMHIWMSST
Sequence of Casein kinase II subunit alpha (Homo sapiens) (P68400 whole entry, looked up): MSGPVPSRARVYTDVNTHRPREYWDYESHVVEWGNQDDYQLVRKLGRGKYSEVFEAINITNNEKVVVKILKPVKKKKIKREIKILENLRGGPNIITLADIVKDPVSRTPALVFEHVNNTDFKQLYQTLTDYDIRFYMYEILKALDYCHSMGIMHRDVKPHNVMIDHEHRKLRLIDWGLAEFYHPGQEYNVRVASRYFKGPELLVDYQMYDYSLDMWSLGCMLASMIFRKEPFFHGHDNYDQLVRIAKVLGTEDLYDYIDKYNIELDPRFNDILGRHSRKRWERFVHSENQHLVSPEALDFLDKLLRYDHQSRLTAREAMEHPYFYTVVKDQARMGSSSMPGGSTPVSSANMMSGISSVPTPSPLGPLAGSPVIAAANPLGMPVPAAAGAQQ
Sequence of Sphingosine kinase 1 (Homo sapiens) (Q9NYA1 whole entry): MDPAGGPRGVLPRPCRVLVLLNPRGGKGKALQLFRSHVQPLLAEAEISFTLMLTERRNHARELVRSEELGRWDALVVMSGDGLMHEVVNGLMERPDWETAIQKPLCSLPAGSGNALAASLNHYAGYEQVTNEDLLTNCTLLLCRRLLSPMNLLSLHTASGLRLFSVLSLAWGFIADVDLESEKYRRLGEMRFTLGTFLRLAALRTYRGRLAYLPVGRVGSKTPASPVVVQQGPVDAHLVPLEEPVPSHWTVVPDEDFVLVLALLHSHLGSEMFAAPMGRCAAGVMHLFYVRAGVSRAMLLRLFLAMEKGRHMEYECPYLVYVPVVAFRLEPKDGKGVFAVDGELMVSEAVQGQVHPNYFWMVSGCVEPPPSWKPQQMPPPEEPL

## COc1ccc2ncn(-c3cc(O[C@H](C)c4ccccc4C(F)(F)F)c(C(N)=O)s3)c2c1
[1]
  inhibition: 2.4%
[2]
  inhibition: -0.06%
[3]
  inhibition: -2.97%
[4]
  inhibition: -0.88%
[5]
  inhibition: 5.02%
[6]
  inhibition: 3.24%
[7]
  inhibition: -5.63%
[8]
  inhibition: -5.7%
[9]
  inhibition: 1.93%
[10]
  inhibition: -0.98%
[11]
  inhibition: 1.28%
[12]
  inhibition: 8.29%
[13]
  inhibition: 43%
[14]
  inhibition: 0.45%
[15]
  inhibition: 11.6%
[16]
  inhibition: 0.31%
[17]
  inhibition: -2.42%
[18]
  inhibition: 1.25%
[19]
  inhibition: 0.51%
[20]
  inhibition: 35.9%
